From PubChem BioAssay
In the library only some 1.6% were active in any assay of this set; here they are far more common.
KCNQ2 pot = potentiators of rat KCNQ2 potassium channel; O88943; CHO-K1 KCNQ2, FluxOR thallium flux fluorescence; stronger effect = higher value; B-score at 10 µM; 0.54% of 310,000 active; AID 2239;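 active = fluorescence ratio B-score at least 3 SD of library B-scores, with initial fluorescence B-score within 3 of them, cut at about 5.3 in these data; same plate scores as AID 2156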;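 also: B-score of peak minus minimum over baseline fluorescence ratio after K+ and Tl+ stimulus; positive B-score means potentiation of KCNQ2 with more thallium influx and brighter signal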
KCNQ2 inh = blocks the rat KCNQ2 potassium channel; 1.1% of 310,000 active; CHO-K1 KCNQ2, FluxOR thallium flux, 20 min; stronger effect = lower value; AID 2156; O88943; B-score at 10 µM;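 active = fluorescence ratio B-score at most minus 3 library SDs, with starting brightness B-score within 2 library SDs, cut at about -5.5 in these data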
Kir21 confirm = confirmation of mouse Kir2.1 potassium channel inhibitors; shares compounds with KCNQ2 pot; Kir2.1-expressing cells, FluxOR thallium flux fluorescence; stronger effect = lower value; Tl flux remaining, % of negative control (stronger effect = lower value), % at 10 µM; 41% of 2,300 active;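 active = Primary-screen hit whose thallium flux fell at least 3 control SD below untreated wells in both duplicates, with normal baseline fluorescence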;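 also: 0% = blank wells without stimulus and 100% = stimulated no-compound controls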
HEK293 ctr = counter-screen for Kir2.1 inhibitors: effect in parental HEK293 cells; FluxOR signal as % of negative control (100 = no effect), % at 10 µM; shares compounds with KCNQ2 pot; 19% of 2,300 active; FluxOR thallium flux fluorescence; 0% = unstimulated blank wells;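 active = dye signal at least 3 control SD above or below untreated wells in both duplicates, raw fluorescence within 3, either direction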;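 also: percent is based on the flux ratio of peak minus minimum fluorescence over baseline F0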
CHO-K1 ctr = alters thallium flux in parental CHO-K1 cells, KCNQ2 counter-screen; shares compounds with KCNQ2 pot; 43% of 1,200 active; FluxOR thallium flux fluorescence; zero = vehicle mean+3SD, 100% = vehicle-minus-blank window; activity increase over 3SD of controls, % at 10 µM; AID 2282;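 active = signal rise of at least 3 SD above the untreated control mean, in both duplicate wells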;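 also: counter screen of KCNQ2 potentiator hits so any rise reflects channel-independent effects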
KCNQ1 pot spec = tests whether KCNQ2 potentiators also act on human KCNQ1; shares compounds with KCNQ2 pot; CHO KCNQ1 stable, FluxOR thallium flux fluorescence; beyond 3SD, as % of vehicle-control signal; activation over 3SD threshold, % at 10 µM; 28% of 1,200 active; AID 2283;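 active = fluorescence ratio rise of at least 3 SD of vehicle wells above their mean, in both replicate wells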;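 also: 0% = vehicle mean plus 3 SD and 100% = vehicle minus unstimulated blank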
Target sequence (P51787 whole entry, looked up): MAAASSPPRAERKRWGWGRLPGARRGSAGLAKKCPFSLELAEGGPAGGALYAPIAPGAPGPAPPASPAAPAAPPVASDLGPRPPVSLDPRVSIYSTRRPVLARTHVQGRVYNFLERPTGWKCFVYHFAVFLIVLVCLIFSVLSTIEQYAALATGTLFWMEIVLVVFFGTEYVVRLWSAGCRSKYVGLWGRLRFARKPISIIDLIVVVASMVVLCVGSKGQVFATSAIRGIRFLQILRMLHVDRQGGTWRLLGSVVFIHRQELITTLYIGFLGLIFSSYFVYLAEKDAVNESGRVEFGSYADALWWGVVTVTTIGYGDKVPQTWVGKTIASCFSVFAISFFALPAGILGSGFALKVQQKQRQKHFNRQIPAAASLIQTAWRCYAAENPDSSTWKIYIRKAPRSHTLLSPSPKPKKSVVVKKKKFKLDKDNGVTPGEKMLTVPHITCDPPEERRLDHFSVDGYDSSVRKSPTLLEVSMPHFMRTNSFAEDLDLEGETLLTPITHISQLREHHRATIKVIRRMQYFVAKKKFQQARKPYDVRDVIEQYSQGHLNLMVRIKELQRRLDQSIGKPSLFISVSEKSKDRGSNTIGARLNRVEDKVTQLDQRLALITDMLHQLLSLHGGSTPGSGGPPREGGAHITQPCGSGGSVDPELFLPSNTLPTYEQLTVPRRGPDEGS
KCNQ2 pot confirm = confirmation of rat KCNQ2 potassium channel potentiators; shares compounds with KCNQ2 pot; CHO-KCNQ2 cells, FluxOR thallium flux fluorescence; potentiation, less the hit threshold, % at 10 µM; 68% of 1,200 active;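 active = fluorescence ratio rising 3 SD or more over the vehicle control mean in both replicates, plus primary screen hit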;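 also: peak minus minimum thallium fluorescence divided by baseline after K/Tl stimulus; 0% = vehicle mean plus 3 SD and 100% = vehicle minus unstimulated blank difference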
Kir21 spec = tests whether KCNQ2 potentiators also affect mouse Kir2.1; shares compounds with KCNQ2 pot; HEK293 Kir2.1, FluxOR thallium flux fluorescence; activity over 3SD threshold, % at 10 µM; 2% of 1,200 active; AID 2345;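 active = fluorescence ratio rise of at least 3 SD above the vehicle-control mean, seen in both replicates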;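 also: 0% = vehicle mean plus 3 SD and 100% = vehicle minus no-stimulus blank window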
KCNQ2 W236L pot = potentiates the retigabine-insensitive rat KCNQ2 W236L mutant channel; shares compounds with KCNQ2 pot; current increase over 3SD of negative controls (%), stronger effect = higher value, % at 25 µM; CHO KCNQ2-W236L, automated patch clamp current; 10% of 940 active;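 active = current increase at least 3 SD of the untreated controls above them in both duplicate recordings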
* marks the source's active call; other numbers are inactive results.

What do the screens show for `O=C(c1nn2c(C(F)(F)F)cc(-c3ccc(F)cc3)nc2c1Cl)N1CCOCC1`?
KCNQ2 pot: 0.62; KCNQ2 inh: inactive

What do the screens show for `Cc1ccccc1NC(=O)CC1SC(=Nc2ccc(O)cc2)NC1=O` (configuration not stated)?
KCNQ2 pot: 0.93; KCNQ2 inh: inactive

Results for Oc1ccc(Br)cc1/C=N/n1c(C2CCCCC2)n[nH]c1=S ?
KCNQ2 pot: 7.4*; KCNQ2 inh: inactive; Kir21 confirm: inactive; HEK293 ctr: inactive; CHO-K1 ctr: 70*; KCNQ1 pot spec: -12; KCNQ2 pot confirm: -16; Kir21 spec: -19

Results for CC1(CCBr)C(=O)N(c2ccccc2)c2ccccc21 (configuration not stated) ?
KCNQ2 inh: inactive

Results for O=C(CSc1nnc(-c2ccco2)n1Cc1ccco1)NCc1cccs1 ?
KCNQ2 pot: 0.13; KCNQ2 inh: inactive

How did COc1ccc(NC(C)=O)cc1NC(=O)CN1CCN(CC(=O)Nc2ccccc2Cl)CC1 do in these assays?
KCNQ2 inh: inactive

Results for COc1cc2c(cc1OC)C1(NCC2)C(=O)Nc2ccccc21 (configuration not stated) ?
KCNQ2 inh: inactive

Results for Cc1ccccc1OCC(=O)Nc1nnc(C2CCCCC2)s1 ?
KCNQ2 inh: inactive

How did Cc1noc(C)c1-c1nc(CS(=O)(=O)c2ccccc2)no1 do in these assays?
KCNQ2 inh: inactive

Results for Cc1cc(NC(=O)CSCC(=O)OC(C)C(=O)c2cc(C)c(C)cc2C)no1 (configuration not stated) ?
KCNQ2 inh: inactive; Kir21 confirm: 68%*; HEK293 ctr: inactive

What do the screens show for `Cc1cccc(C(=O)Nc2ccc(O)cc2C(=O)O)c1`?
KCNQ2 pot: 0.38; KCNQ2 inh: inactive

Results for COC(=O)CSc1nc2c(c(-c3ccco3)c1C#N)CCCC2 ?
KCNQ2 pot: 11*; KCNQ2 inh: inactive; Kir21 confirm: inactive; HEK293 ctr: inactive; CHO-K1 ctr: 7.8*; KCNQ1 pot spec: -35; KCNQ2 pot confirm: 28*; Kir21 spec: -36; KCNQ2 W236L pot: inactive

What do the screens show for `Cc1cc(C(=O)N=Nc2c(O)n(C(C)C)c3ccccc23)n[nH]1`?
KCNQ2 pot: 0.24; KCNQ2 inh: inactive

What do the screens show for `CC(=O)c1nnn(-c2nc(N)nc(N(c3ccccc3)c3ccccc3)n2)c1C`?
KCNQ2 pot: 0.29; KCNQ2 inh: inactive

How did CC(C)OC(=O)/C(=C/c1ccc2c(c1)c1ccccc1n2C)NC(=O)c1ccccc1 do in these assays?
KCNQ2 inh: inactive

How did Cc1ccc(NC(=O)/C(=C/c2cccc([N+](=O)[O-])c2)NC(=O)C2CCCCC2)cc1 do in these assays?
KCNQ2 pot: 0.49; KCNQ2 inh: inactive

How did Clc1ccc2nc(-c3ccc(Cl)nc3)[nH]c2c1 do in these assays?
KCNQ2 pot: 6.9*; KCNQ2 inh: inactive; Kir21 confirm: inactive; HEK293 ctr: inactive; CHO-K1 ctr: -7; KCNQ1 pot spec: 57*; KCNQ2 pot confirm: 5.7*; Kir21 spec: -17; KCNQ2 W236L pot: 3.5%*

Results for O=C(CSc1nc(-c2ccco2)cc(C(F)(F)F)n1)N1CCN(Cc2ccccc2)CC1 ?
KCNQ2 pot: 23*; KCNQ2 inh: inactive; Kir21 confirm: inactive; HEK293 ctr: inactive; CHO-K1 ctr: 81*; KCNQ1 pot spec: -3; KCNQ2 pot confirm: 42*; Kir21 spec: -47; KCNQ2 W236L pot: inactive

How did CC(C)CC1=C/C(=C/c2ccc(-c3ccccc3)o2)C(=O)O1 do in these assays?
KCNQ2 inh: inactive

How did CC(Oc1ccccc1)c1ccnn1S(=O)(=O)c1ccccc1 (configuration not stated) do in these assays?
KCNQ2 inh: inactive; Kir21 confirm: 52%*; HEK293 ctr: inactive

How did CCCCC(=O)Nc1c(C)cc(C)cc1Cl do in these assays?
KCNQ2 pot: 12*; KCNQ2 inh: inactive; Kir21 confirm: inactive; HEK293 ctr: inactive; CHO-K1 ctr: -25; KCNQ1 pot spec: -14; KCNQ2 pot confirm: 53*; Kir21 spec: -34; KCNQ2 W236L pot: inactive

What do the screens show for `CN(C)CCN(C)Cc1c2ccccc2c(CN(C)CCN(C)C)c2ccccc12`?
KCNQ2 inh: inactive

How did COc1ccc(CCNC(=O)Cn2nnc(-c3ccc(N(C)C)cc3)n2)cc1OC do in these assays?
KCNQ2 inh: inactive

What do the screens show for `COc1cccc(CN(C)CC(=O)Nc2cc3oc4ccccc4c3cc2OC)c1`?
KCNQ2 inh: inactive

Results for CCC(=O)NC(C)C(c1cccs1)N1CCN(c2ccccc2)CC1 (configuration not stated) ?
KCNQ2 pot: 0.03; KCNQ2 inh: inactive

How did CN1CCN(C(=O)Nc2ccc([N+](=O)[O-])cc2)CC1 do in these assays?
KCNQ2 pot: 0.01; KCNQ2 inh: inactive

What do the screens show for `CC(C)(C)C(=O)/C=C/Nc1ccccc1O`?
KCNQ2 pot: 9*; KCNQ2 inh: inactive; Kir21 confirm: inactive; HEK293 ctr: 71%*; CHO-K1 ctr: -12; KCNQ1 pot spec: 78*; KCNQ2 pot confirm: 59*; Kir21 spec: -14; KCNQ2 W236L pot: 1.6%*

What do the screens show for `CS(=O)(=O)c1ccc2nc(NC(=O)CN3CCN(Cc4ccccc4)CC3)sc2c1`?
KCNQ2 pot: 0.56; KCNQ2 inh: inactive

What do the screens show for `CC1CCN(CC(=O)Nc2ccc(S(=O)(=O)N3CCCCC3)cc2)CC1`?
KCNQ2 pot: 0.02; KCNQ2 inh: inactive

Results for NC(=O)C1CCN(C(=O)c2cc3c(s2)CCCC3)CC1 ?
KCNQ2 inh: inactive; Kir21 confirm: inactive; HEK293 ctr: inactive

How did CCNC(=S)N1CCc2ccccc2C1 do in these assays?
KCNQ2 pot: 0.35; KCNQ2 inh: inactive

Results for COc1ccc(N2CCN(C(=O)CN(c3ccc(OC)cc3)S(=O)(=O)c3ccccc3)CC2)cc1 ?
KCNQ2 inh: inactive

How did O=[N+]([O-])c1ccccc1NC1CCN(Cc2ccccc2)CC1 do in these assays?
KCNQ2 pot: 0.74; KCNQ2 inh: inactive; Kir21 confirm: 33%*; HEK293 ctr: inactive
